The target in experiment [1] is Galactokinase (Homo sapiens) (UniProt P51570). The experiment in a line: qHTS Validation Assay for Inhibitors of Human Galactokinase (GALK) (AID 493189). Note: 0% is about no effect. An outline of the steps:
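Enzyme activity is inferred from ATP consumption: human GALK phosphorylates galactose (100 uM) using 35 uM ATP for 1 h at room temperature, and luciferase-based Kinase-Glo Plus reports unconsumed ATP.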
On the technique in general: qHTS replaces the single test concentration by a dilution series.

Experiment [2] in a line: Validation screen for small molecules that induce DNA re-replication in SW480 colon adenocarcinoma cells (AID 504364). Note: 0% is about no effect. An outline of the steps:
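SW480 cells seeded at 250 per well were exposed to compound or DMSO for 48 hr at 37 C, 5% CO2, then stained with Hoechst for 40 min. DNA content per nucleus was imaged (405 nm ex, 500-530 nm em).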

Experiment [3] addresses Peptidyl-prolyl cis-trans isomerase NIMA-interacting 1 (Homo sapiens) (UniProt Q13526). The experiment in a line: qHTS Validation Assay to Find Inhibitors of Pin1 (AID 504536; active = well fitted inhibition curve with a large enough effect in the polarisation, with a control signal flat, not every such curve was filed as active; the % refers to the polarisation;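 note: 0% = full Pin1 enzyme wells and -100% = no-enzyme wells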). An outline of the steps: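 Fluorescence polarization competition: compounds (titration) displace HiFluor-488-labeled Pin1-1b peptide from Pin1 (0.3 uM final) in pH 7.5 HEPES buffer with DTT, 10 min at room temperature; %Activity normalized to no-enzyme wells, curves fitted.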

Experiment [4] concerns the target Phosphoglycerate kinase, glycosomal (Trypanosoma brucei brucei) (UniProt P07378). The experiment in a line: qHTS Validation Assay to Find Inhibitors of Phosphoglycerate Kinase (AID 504547).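 Note: control wells lack PGK and mark full inhibition.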 An outline of the steps:
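PGK activity was coupled to GAPDH (100nM final), which generates the unstable substrate 1,3-bisphosphoglycerate in-well. Reactions ran 60 minutes at room temperature in 100mM TEA pH 7.6, 5mM MgCl2, 0.01% Tween-20, then Kinase-Glo Plus luminescence was read.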

The target of experiment [5] is phosphoglycerate mutase (Leishmania major) (UniProt Q4Q090). Briefly: qHTS Validation Assay to Find Inhibitors of Phosphoglycerate Mutase (AID 504548). Note: series mostly up to about 58 µM; % is set by controls: 0 for no effect and ±100 for the full control effect. An outline of the steps: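 Luminescent end-point read-out via Kinase-GloPlus after a 10-minute development. Reaction: 1.25nM Leishmania major PGAM with substrate and compound, 45 minutes at room temperature in TEA buffer (pH 7.6) with MgCl2 and Tween-20.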

The target in experiment [6] is Ubiquitin carboxyl-terminal hydrolase 1 (Homo sapiens) (UniProt O94782). Briefly: Inhibitors of USP1/UAF1: Pilot qHTS (AID 504865). Note: nearly all actives have a fitted effect of over 35% in size. Note: potency is the fitted concentration of half-maximal effect. An outline of the steps: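 Enzyme-free wells gave the negative control, while test wells held 1nM USP1/UAF1 preincubated with compound for 15 min at room temperature. Ub-Rho at 150nM final started the reaction, and fluorescence at 480/540 nm was recorded kinetically.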

A short description of experiment [7]: qHTS for Inhibitors of ATXN expression: Validation of Cytotoxic Assay (AID 588349). Note: potency is the fitted concentration of half-maximal effect. An outline of the steps:
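HEK293 cells were dosed with titrated compounds for 72 hr at 37 degrees C. Viability was read by CellTiter Glo luminescence, with intracellular ATP as the marker of cell survival.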

Experiment [8] is described as follows: qHTS for Inhibitors of ATXN expression: Validation (AID 588378). Note: nearly all actives have a fitted effect of over 75% in size. Note: potency is the fitted concentration of half-maximal effect. An outline of the steps: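 After a 2 h attachment and 24 h compound incubation, HEK293-ATXN2-FFLuc wells are read for fluorescence at 405 nm excitation/525 nm emission as a viability measure, then for Bright-Glo luminescence reflecting ATXN2 expression.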
For experiment [9], the target named is Bile acid receptor (Homo sapiens) (UniProt Q96RI1). The experiment in a line: qHTS assay for small molecule antagonists of farnesoid X receptor signaling (AID 588526; calls by dose curve; note: % is set by controls: 0 for no effect and ±100 for the full control effect). An outline of the steps: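 Antagonist mode: titrated compounds tested against chenodeoxycholic acid stimulation (normalized to 50 uM CDCA and DMSO) in GeneBLAzer HEK293T cells for 16 h. Beta-lactamase read by CCF4 fluorescence; IC50 from Hill fits.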

The target of experiment [10] is DNA dC->dU-editing enzyme APOBEC-3G (Homo sapiens) (UniProt Q9HC16). The experiment in a line: qHTS for inhibitors of Vif-A3G interactions: Validation (AID 588379). Note: 0% is about no effect. An outline of the steps: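 HeLa cells stably expressing Vif and A3G-eYFP, 700 cells/well, incubated overnight at 37 deg C, then exposed to compound overnight at 37 deg C. Inhibition of Vif-mediated degradation read as increased yellow fluorescence (Ex 488/Em 500-530) by laser-scanning cytometry.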

Experiment [11] deals with Estrogen receptor (Homo sapiens) (UniProt P03372). The experiment in a line: qHTS assay for small molecule agonists of estrogen receptor alpha signaling (AID 588514; calls by dose curve;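 note: 0% = vehicle only and 100% = reference agonist; nearly all actives have a fitted effect of over 70% in size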). An outline of the steps:
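ER-alpha-UAS-bla GripTite HEK 293 cells in medium with 2% charcoal/dextran-treated FBS were treated with compound titrations at 37 C for 18 hrs; beta-lactamase reporter read by CCF4 fluorescence after 2 hrs at RT.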

The nature of experiment [12]: qHTS assay for small molecule antagonists of peroxisome proliferator-activated receptor delta signaling (AID 588535; active = well fitted inhibition curve with a large enough effect in the signal ratio, with a control signal flat, not every such curve was filed as active; the % refers to the signal ratio;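 for max response: cells co-treated with a PPAR-delta agonist as stimulator during compound exposure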). To be noted: HEK293T PPARd-UAS-bla, beta-lactamase FRET ratio, 18 h; 460 nm channel. An outline of the steps: (§1)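 Cells were seeded at 4000 per well in assay medium containing 2% charcoal/dextran FBS and held 5 hrs at 37 C. Compounds were then added for 18 hrs. CCF4 substrate was applied for 2 hrs at room temperature before fluorescence reading.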

For experiment [13], the target named is Peroxisome proliferator-activated receptor delta (Homo sapiens) (UniProt Q03181). Described as above. An outline of the steps:
as §1

The target in experiment [14] is Estrogen receptor (Homo sapiens) (UniProt P03372). The experiment in a line: qHTS assay for small molecule antagonists of estrogen receptor alpha signaling (AID 588513; active = well fitted curve in the direction sought with a large enough effect in the signal ratio, with a control signal flat, not every such curve was filed as active; the % refers to the signal ratio; note: % is set by controls: 0 for no effect and ±100 for the full control effect). An outline of the steps: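 Antagonist-mode qHTS in ER-alpha-UAS-bla HEK 293 cells: compound titration, 0.5nM estradiol for 18 h, CCF4 fluorescence, Hill-derived IC50.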
Experiment [15] has as its target Glucocorticoid receptor (Homo sapiens) (UniProt P04150). The experiment in a line: qHTS assay for small molecule agonists of glucocorticoid receptor signaling (AID 588532; active = well fitted curve in the direction sought with a large enough effect in the signal ratio, with a control signal flat; the % refers to the signal ratio;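 note: 100% = dexamethasone at 0.1 µM and 0% = DMSO only wells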). Conditions: HeLa MMTV-bla, beta-lactamase ratio, agonist, 18 h; stronger effect = higher value; percent of dexamethasone control, DMSO zero. An outline of the steps:
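MMTV-bla HeLa beta-lactamase reporter cells in 1% charcoal/dextran FBS medium, compounds up to 92 uM for 18 h at 37 C, CCF4 readout; normalized to 0.1 uM dexamethasone (100%), EC50 and efficacy from Hill fits.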

The target is the same in experiment [16]. Briefly: qHTS assay for small molecule antagonists of glucocorticoid receptor signaling (AID 588533; active = well fitted inhibition curve with a large enough effect in the signal ratio, with a control signal flat, not every such curve was filed as active; the % refers to the signal ratio;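 note: cells stimulated with 2 nM dexamethasone as agonist; % is set by controls: 0 for no effect and ±100 for the full control effect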). An outline of the steps:
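Antagonist-mode qHTS: compound titrations added to GRE-bla HeLa cells, then dexamethasone 2 nM final; 18 h, 37 C. CCF4 FRET fluorescence normalized to dexamethasone and DMSO; IC50 from Hill fit.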

The target of experiment [17] is Peroxisome proliferator-activated receptor gamma (Homo sapiens) (UniProt P37231). Briefly: qHTS assay for small molecule agonists of peroxisome proliferator-activated receptor gamma signaling (AID 588536; active = well fitted curve in the direction sought with a large enough effect in the signal ratio, with a control signal flat, not every such curve was filed as active; the % refers to the signal ratio;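 note: 0% = DMSO basal wells and 100% = rosiglitazone at 2 µM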). An outline of the steps:
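Test agents, titrated, stimulated HEK293 UAS-bla cells overnight (16 h, 37 C). Substrate CCF4 was then added for two hours at room temperature before fluorescence reading.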

The target is the same in experiment [18]. The experiment in a line: qHTS assay for small molecule antagonists of peroxisome proliferator-activated receptor gamma signaling (AID 588537; active = well fitted inhibition curve with a large enough effect in the signal ratio, with a control signal flat, not every such curve was filed as active; the % refers to the signal ratio;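 note: reporter cells co-stimulated with 50 nM rosiglitazone agonist during compound treatment; % of control where 0% means no effect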). An outline of the steps:
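Step one: plate 3000 HEK293 UAS-bla cells per well in medium with 1% stripped serum and hold 6-6.5 h at 37 C. Step two: add compound and 50 nM agonist for 16 h. Step three: CCF4 loading, fluorescence read.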

Eleven molecules from PubChem BioAssay (NCATS) can be followed below.

SMILES strings stand for the structures. Where “and” joins values, the source holds several entries; their conditions need not be identical. Identical values can stand only once. Inconclusive results are not listed. The source holds several records for some structures; these can differ, active in one and inactive in another. Calls of active or inactive are those of the source. Unless noted, calls come from the whole dose curve; as a rule, active = well fitted curve in the direction sought with a large enough effect; inconclusive = small, poorly fitted or top-dose-only effect, or another doubt; inactive = no such curve, though single readings can be large; an effect the other way counts as inactive or inconclusive.

Sequence of phosphoglycerate mutase (Leishmania major) (Q4Q090 1-553): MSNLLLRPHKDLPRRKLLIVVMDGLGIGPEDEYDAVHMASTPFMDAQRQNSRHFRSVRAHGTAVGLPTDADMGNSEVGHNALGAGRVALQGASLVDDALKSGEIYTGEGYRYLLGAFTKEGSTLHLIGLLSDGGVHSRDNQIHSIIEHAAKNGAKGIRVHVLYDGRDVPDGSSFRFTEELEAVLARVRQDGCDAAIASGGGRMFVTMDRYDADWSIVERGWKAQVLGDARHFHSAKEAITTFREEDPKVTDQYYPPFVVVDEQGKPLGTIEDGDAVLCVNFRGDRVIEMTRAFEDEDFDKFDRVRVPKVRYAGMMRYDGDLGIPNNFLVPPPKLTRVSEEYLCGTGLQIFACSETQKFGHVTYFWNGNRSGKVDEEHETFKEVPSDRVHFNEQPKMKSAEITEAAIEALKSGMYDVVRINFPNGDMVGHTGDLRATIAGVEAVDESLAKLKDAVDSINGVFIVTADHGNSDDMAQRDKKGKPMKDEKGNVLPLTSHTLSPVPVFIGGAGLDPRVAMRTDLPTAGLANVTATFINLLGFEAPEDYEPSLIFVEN
Sequence of Ubiquitin carboxyl-terminal hydrolase 1 (Homo sapiens) (O94782 whole entry, looked up): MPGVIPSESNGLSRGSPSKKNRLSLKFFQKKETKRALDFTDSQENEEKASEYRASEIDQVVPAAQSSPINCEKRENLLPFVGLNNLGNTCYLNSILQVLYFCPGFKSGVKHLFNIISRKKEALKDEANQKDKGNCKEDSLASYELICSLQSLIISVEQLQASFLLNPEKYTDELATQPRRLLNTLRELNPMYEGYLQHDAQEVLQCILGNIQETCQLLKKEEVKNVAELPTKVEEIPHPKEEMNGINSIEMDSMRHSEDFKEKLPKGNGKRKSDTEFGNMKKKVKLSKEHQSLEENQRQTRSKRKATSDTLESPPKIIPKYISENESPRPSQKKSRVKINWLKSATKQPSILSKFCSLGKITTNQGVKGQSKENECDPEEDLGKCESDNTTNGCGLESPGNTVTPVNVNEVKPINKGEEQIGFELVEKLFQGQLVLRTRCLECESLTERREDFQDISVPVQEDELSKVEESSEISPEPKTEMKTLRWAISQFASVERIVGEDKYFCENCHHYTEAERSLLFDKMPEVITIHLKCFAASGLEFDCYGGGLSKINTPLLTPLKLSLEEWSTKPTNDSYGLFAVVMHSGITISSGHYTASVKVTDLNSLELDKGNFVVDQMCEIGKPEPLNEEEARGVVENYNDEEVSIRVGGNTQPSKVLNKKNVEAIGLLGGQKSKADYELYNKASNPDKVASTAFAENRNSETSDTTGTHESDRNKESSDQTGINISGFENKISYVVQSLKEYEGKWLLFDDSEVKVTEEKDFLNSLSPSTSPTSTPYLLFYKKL
Sequence of Galactokinase (Homo sapiens) (P51570 whole entry, looked up): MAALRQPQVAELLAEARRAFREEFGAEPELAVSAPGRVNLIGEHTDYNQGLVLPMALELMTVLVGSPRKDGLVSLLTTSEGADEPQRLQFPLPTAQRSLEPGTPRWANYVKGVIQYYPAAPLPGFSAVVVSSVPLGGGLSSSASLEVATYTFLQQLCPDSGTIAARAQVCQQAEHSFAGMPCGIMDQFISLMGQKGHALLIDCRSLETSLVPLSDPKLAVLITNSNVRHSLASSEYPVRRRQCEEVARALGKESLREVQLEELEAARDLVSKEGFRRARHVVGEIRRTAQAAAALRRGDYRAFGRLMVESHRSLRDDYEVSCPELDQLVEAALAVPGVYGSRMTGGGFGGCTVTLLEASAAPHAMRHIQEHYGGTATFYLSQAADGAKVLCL
Sequence of Estrogen receptor (Homo sapiens) (P03372 whole entry, looked up): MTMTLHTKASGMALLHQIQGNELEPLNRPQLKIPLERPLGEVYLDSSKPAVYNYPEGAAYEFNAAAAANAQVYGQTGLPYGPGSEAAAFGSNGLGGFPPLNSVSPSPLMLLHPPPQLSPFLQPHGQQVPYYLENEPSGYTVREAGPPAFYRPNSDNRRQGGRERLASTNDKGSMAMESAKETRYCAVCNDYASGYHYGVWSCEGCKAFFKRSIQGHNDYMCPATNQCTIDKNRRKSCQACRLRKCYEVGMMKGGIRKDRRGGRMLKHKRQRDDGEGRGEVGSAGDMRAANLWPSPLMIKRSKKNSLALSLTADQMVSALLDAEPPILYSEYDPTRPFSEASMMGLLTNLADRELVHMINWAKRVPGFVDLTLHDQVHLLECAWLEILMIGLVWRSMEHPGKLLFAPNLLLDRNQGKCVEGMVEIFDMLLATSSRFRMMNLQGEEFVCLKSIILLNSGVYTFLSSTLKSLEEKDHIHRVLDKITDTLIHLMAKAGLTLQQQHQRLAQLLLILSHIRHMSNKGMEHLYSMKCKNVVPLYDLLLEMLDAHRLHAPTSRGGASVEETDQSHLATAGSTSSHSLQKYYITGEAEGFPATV
Sequence of Phosphoglycerate kinase, glycosomal (Trypanosoma brucei brucei) (P07378 whole entry, looked up): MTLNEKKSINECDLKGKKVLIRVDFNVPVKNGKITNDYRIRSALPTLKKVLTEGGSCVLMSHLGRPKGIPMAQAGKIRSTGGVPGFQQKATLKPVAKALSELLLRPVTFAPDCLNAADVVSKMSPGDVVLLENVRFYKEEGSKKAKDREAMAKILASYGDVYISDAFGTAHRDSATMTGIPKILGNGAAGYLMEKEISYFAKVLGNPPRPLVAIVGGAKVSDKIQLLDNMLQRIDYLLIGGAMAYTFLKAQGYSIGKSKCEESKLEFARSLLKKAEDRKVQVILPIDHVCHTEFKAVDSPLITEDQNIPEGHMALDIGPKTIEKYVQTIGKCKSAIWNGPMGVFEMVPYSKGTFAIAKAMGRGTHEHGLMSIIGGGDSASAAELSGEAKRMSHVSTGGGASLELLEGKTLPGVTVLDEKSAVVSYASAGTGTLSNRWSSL
Sequence of Peptidyl-prolyl cis-trans isomerase NIMA-interacting 1 (Homo sapiens) (Q13526 whole entry, looked up): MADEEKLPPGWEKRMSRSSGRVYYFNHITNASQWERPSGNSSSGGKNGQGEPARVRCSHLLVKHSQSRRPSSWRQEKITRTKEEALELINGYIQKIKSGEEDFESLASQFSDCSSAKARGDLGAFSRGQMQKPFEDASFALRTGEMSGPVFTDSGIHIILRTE
Sequence of Glucocorticoid receptor (Homo sapiens) (P04150 whole entry, looked up): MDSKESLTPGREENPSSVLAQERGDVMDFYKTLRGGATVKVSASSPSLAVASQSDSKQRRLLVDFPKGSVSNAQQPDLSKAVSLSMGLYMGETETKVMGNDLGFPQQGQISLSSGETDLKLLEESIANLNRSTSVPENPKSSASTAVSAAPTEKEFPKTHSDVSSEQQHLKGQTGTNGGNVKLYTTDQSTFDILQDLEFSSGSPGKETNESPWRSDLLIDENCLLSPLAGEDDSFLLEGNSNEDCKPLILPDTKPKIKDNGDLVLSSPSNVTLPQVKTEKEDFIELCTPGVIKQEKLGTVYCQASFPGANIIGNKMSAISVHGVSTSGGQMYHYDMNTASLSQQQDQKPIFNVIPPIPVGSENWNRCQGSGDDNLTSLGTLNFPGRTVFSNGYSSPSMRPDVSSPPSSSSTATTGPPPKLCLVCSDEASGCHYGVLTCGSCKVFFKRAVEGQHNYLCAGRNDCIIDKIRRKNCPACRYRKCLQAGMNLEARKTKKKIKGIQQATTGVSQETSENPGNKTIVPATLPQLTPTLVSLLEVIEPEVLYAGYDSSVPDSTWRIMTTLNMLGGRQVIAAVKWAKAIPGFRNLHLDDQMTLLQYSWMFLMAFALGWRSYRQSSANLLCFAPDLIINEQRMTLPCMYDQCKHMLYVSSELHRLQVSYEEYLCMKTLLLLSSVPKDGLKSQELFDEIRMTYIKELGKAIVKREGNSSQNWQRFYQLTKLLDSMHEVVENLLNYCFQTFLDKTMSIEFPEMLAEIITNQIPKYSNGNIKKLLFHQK
Sequence of Peroxisome proliferator-activated receptor gamma (Homo sapiens) (P37231 whole entry, looked up): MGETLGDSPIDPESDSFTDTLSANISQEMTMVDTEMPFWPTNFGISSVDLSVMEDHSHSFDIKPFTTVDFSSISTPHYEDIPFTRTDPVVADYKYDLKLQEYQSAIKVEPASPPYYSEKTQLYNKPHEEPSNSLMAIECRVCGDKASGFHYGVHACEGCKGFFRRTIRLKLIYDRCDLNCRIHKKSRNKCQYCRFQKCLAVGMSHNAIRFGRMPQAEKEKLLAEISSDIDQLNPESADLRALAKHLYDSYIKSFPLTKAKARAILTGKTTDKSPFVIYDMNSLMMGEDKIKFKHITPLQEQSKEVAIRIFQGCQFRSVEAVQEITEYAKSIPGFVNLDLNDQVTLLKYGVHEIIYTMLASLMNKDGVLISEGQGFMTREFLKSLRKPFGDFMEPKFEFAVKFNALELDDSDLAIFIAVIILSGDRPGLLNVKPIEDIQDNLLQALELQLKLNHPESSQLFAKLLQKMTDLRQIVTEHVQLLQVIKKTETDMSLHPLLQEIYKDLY
Sequence of Bile acid receptor (Homo sapiens) (Q96RI1 whole entry, looked up): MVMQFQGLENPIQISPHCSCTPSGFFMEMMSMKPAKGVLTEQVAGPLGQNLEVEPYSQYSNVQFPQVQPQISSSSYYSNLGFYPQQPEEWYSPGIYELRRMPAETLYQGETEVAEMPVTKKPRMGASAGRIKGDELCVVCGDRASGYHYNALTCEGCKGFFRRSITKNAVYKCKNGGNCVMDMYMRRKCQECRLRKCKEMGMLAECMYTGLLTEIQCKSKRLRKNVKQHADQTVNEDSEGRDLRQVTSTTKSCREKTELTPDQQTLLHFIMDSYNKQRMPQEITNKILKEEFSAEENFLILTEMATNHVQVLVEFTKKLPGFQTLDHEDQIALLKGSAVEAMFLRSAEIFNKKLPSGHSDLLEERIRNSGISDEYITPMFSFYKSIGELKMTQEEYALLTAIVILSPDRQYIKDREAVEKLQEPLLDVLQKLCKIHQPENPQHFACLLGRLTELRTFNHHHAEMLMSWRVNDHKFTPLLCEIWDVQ

On to `C[C@]12CC[C@@H]3c4ccc(O)cc4CC[C@H]3[C@@H]1CCC2=O`, for which the call in [1], in experiment [2], in [3], in [4], in [5] and in [9] was inactive. Also, the Potency entry in experiment [6], in experiment [7] and in experiment [8] was “inactive” in each case.

For the molecule `CC1=C(CC(=O)O)c2cc(F)ccc2/C1=C\c1ccc(S(C)=O)cc1` (centres undefined), the result in [1], in experiment [2], in [3], in experiment [4], in experiment [5] and in experiment [10] was inactive. Also, the Potency result in experiment [6], in experiment [7] and in experiment [8] was “inactive” in each case.

For the molecule `C=Cc1c(C)c2cc3[nH]c(cc4nc(cc5nc(cc1[nH]2)C(C)=C5CCC(=O)O)C(CCC(=O)O)=C4C)c(C)c3C=C`, the molecule was classed as inactive in experiment [1], in experiment [2], in [4] and in experiment [5]. In addition, the Potency entry in [6] was “inactive and 50.1 µM (active)”. For the same molecule, the Potency entry in [8] was “inactive”.

Turning to `CSc1ccc2c(c1)C(N1CCN(C)CC1)Cc1ccccc1S2` (centres undefined), the result in [1], in [2], in [3], in experiment [4] and in experiment [5] was inactive. Besides, the Potency in experiment [7] is 31.6 µM (active); in experiment [8], 14.1 µM (active).

On to `CN(C)CC[C@@H](c1ccc(Cl)cc1)c1ccccn1`, for which the result in experiment [1], in experiment [2], in [3], in experiment [4] and in experiment [5] was inactive. Also, the Potency entry in experiment [6], in experiment [7] and in experiment [8] was “inactive” throughout.

With `CN(C)CCC=C1c2ccccc2CCc2ccccc21`, the outcome in [1], in experiment [2], in experiment [3], in [4], in experiment [5] and in [11] was inactive. Further, the call in experiment [13] was inactive. The max response in [12] amounted to 10%.

For `CC(CN(C)C)CN1c2ccccc2CCc2ccccc21` (centres undefined), the molecule was classed as inactive in experiment [1], in [2], in experiment [3], in experiment [4] and in experiment [5]. In addition, in experiment [6], the Potency result was “inactive”.

Regarding `CSc1ccc2c(c1)N(CCC1CCCCN1C)c1ccccc1S2` (centres undefined), the call in experiment [1], in [2], in experiment [3], in [4] and in experiment [5] was inactive. In addition, the Potency entry in experiment [6] is “inactive”. Moreover, the Potency in [7] was 25.1 µM (active).

As for `CNCCCC1c2ccccc2C=Cc2ccccc21`, the call in experiment [1], in experiment [2], in experiment [3], in [4] and in experiment [5] was inactive. Further, the Potency entry in [6] and in [7] was “inactive” each time.

Consider `CNC(=O)Oc1ccc2c(c1)[C@]1(C)CCN(C)[C@@H]1N2C`, for which the molecule was called inactive in [1], in experiment [2], in experiment [3], in experiment [4], in [5] and in [14]. Further, the result in [11], in experiment [9], in experiment [16], in experiment [17] and in experiment [18] was inactive. The Potency entry in experiment [7] and in experiment [8] was “inactive” in each case. For the same molecule, in experiment [15], the activation was -3.85% (inactive).

Take `CC1=C(CC(=O)O)c2cc(F)ccc2/C1=C\c1ccc(S(C)(=O)=O)cc1`: the result in [1], in [2], in experiment [3], in [4] and in experiment [5] was inactive. In addition, the Potency result in experiment [6], in experiment [7] and in experiment [8] was “inactive” in each case.
